Shown are actives, neighbours in structure and some others; about 3.4% of the full set was active somewhere.
GCN5L2 inh-1: blocks human GCN5L2 histone acetyltransferase; Q92830; GCN5L2 HAT assay, ThioGlo1 CoA-SH fluorescence; Potency, µM (doses to about 58.9 µM), for the others: at the top dose activity change, negative = inhibition, most hits filed as inhibitors; actives 0.21% (n = 390,000); AID 504327; also: potency is read from the fitted curve at half-maximal effect; % is scaled to controls: 0 for no effect and ±100 for the full control effect
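GCN5L2 (20nM final) in 50mM HEPES, 0.1mM EDTA pH 7.5, 0.01% Tween-20 was preincubated 15 min at room temperature with compound, then given ThioGlo1 (50uM), H3(1-25) peptide (75uM) and acetyl-CoA (70uM); CoA-thiol fluorescence (Ex340/Em540) was read at 0 and 20 min.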
VDR inhibitor: inhibitors of human vitamin D receptor | actives 0.93% (n = 400,000) | VDR-SRC2-3 peptide fluorescence polarization, 2 h | Potency, µM, inactives show max response, negative = inhibition, usual class: inhibitors | AID 504847 | P11473; also: potency is read from the fitted curve at half-maximal effect; % is scaled to controls: 0 for no effect and ±100 for the full control effect
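Fluorescence polarization assay measuring small-molecule disruption of VDR binding to the coregulator peptide SRC2-3. Compounds were pin-transferred (23 nl) into the reagent mix and incubated 2 h at room temperature before reading.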
GLS inhibitor: inhibitors of human glutaminase (GLS); O94925; GLS enzymatic activity, qHTS titration; Potency, µM (titrated, usually from 45.5 µM), inactives show top-dose activity change, negative = inhibition, most hits filed as inhibitors; actives 0.21% (n = 410,000); AID 624170; also: potency is read from the fitted curve at half-maximal effect; % is scaled to controls: 0 for no effect and ±100 for the full control effect
Target sequence (O94925 whole entry, looked up): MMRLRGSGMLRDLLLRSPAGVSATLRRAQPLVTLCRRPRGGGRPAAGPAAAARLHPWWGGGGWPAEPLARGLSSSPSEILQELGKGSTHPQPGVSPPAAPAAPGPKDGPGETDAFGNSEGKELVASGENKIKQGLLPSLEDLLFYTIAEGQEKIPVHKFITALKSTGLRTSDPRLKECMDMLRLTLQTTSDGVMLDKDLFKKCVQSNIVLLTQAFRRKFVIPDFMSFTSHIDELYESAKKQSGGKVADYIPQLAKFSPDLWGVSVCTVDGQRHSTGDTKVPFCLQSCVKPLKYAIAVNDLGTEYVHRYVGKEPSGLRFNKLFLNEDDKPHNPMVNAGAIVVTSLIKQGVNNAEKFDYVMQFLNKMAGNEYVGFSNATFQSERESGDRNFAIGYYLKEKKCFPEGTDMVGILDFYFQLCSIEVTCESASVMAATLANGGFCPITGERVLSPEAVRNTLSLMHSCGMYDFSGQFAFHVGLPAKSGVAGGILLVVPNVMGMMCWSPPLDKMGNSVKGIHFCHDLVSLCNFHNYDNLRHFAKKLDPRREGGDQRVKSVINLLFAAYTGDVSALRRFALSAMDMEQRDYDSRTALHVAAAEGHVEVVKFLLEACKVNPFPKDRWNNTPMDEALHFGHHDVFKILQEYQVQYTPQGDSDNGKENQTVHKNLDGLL
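hKGA in 45 mM KH2PO4 (pH 8.2), 0.02% Tween-20 with compound, then 1mM L-Glutamine (stock as added) plus glutamate oxidase/HRP/Amplex red coupling mix. Fluorescence read initially and after 30 min at RT; signal change reflects glutamate formation.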
Mito fusion act: inhibitors of mitochondrial division or activators of mitochondrial fusion; S. cerevisiae fusion-defective mutant growth rescue, CellTiterGlo 48 h; Potency, µM (series often up to 46.1 µM), without a hit: at the highest dose growth rescue (activation), most hits filed as activators; actives 0.23% (n = 320,000); AID 485298; also: potency is read from the fitted curve at half-maximal effect; % of control where 0% means no effect; nearly all actives have a fitted effect of over 45% in size
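Growth-rescue viability read-out: after 48 h at the non-permissive 37C in glycerol/ethanol YPEG, yeast mitochondrial fusion mutants are measured by CellTiterGlo luminescence; compounds (23 nl pinned per well) restoring growth score as division inhibitors or fusion activators.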
PLK1 PBD block: blocks phosphopeptide binding to human PLK1 polo-box domain | AID 720504 | actives 2.8% (n = 360,000) | Plk1 PBD binding of FITC phosphopeptide, fluorescence polarization | P53350 | Potency, µM, inactives show max response, negative = inhibition, hits mostly inhibitors; also: potency is read from the fitted curve at half-maximal effect; series mostly up to about 57 µM; % is scaled to controls: 0 for no effect and ±100 for the full control effect; nearly all actives have a fitted effect of over 65% in size
PKM2 activator: PKM2 (human) enzyme activation. P14618. purified PKM2, Kinase-Glo ATP luminescence, activation; response scale: 0% is enzyme alone, no compound. Potency, µM (series often up to 57.5 µM), for inactives: top-dose activation, hits mostly activators. actives 0.34% (n = 260,000); also: potency is read from the fitted curve at half-maximal effect; % is scaled to controls: 0 for no effect and ±100 for the full control effect; nearly all actives have a fitted effect of over 55% in size
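Purified hPK-M2 (>95% pure) converted ADP (0.1 mM final) to ATP with 0.5 mM PEP in 50 mM imidazole pH7.2, KCl, MgCl2, Tween 20, BSA; 1 h at room temperature. ATP detected by Kinase-Glo luminescence.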
GCN5L2 inh-2: confirmation of human GCN5L2 histone acetyltransferase inhibitors; actives 70% (n = 140); GCN5L2 HAT, ThioGlo1 CoA fluorescence, 20 min; shares compounds with GCN5L2 inh-1; Potency, µM, usual class: inhibitors; AID 588347
VDR inh confirm: confirmation of human vitamin D receptor inhibitors; shares compounds with VDR inhibitor; VDR-coactivator inhibition assay, qHTS confirmation; Potency, µM, most hits filed as inhibitors; actives 89% (n = 840); AID 602199; also: potency is read from the fitted curve at half-maximal effect
VDR FP fluor: blocks human VDR-coactivator binding in fluorescein assay. shares compounds with VDR inhibitor. VDR-coactivator binding, fluorescein fluorescence polarization. Potency, µM (series often up to 57.1 µM), inactives show at the highest dose activity change, negative = inhibition, hits mostly inhibitors. actives 48% (n = 840). AID 602200; also: potency is read from the fitted curve at half-maximal effect
VDR bla reporter: VDR (human) inhibition, cell-based beta-lactamase validation; shares compounds with VDR inhibitor; VDR beta-lactamase reporter cells, FRET ratio; cells co-treated with VDR agonist LG190178; Potency, µM (titrated, usually from 46.1 µM), inactives show top-dose activity change, negative = inhibition, actives largely listed as inhibitors; actives 23% (n = 840); AID 602202; also: potency is read from the fitted curve at half-maximal effect; % is scaled to controls: 0 for no effect and ±100 for the full control effect
VDR cytotox: counter-screen for vitamin D receptor inhibitors: cytotoxicity; AID 602204; cytotoxicity counter-screen, cell viability, qHTS; shares compounds with VDR inhibitor; actives 18% (n = 840); Potency, µM (series often up to 48.3 µM), for inactives: top-dose activity change, negative = cytotoxicity, most hits filed as cytotoxic;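 also: potency is read from the fitted curve at half-maximal effect; plate controls were DMSO for no effect and high-concentration cycloheximide for full effect; nearly all actives have a fitted effect of over 75% in size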
Active calls of the source: *; [ ] = dose if it differs, or a comment. Calls follow the shape of the dose curve; as a rule, active = well fitted curve in the direction sought with a large enough effect; inconclusive = small, poorly fitted or top-dose-only effect, or another doubt; inactive = no such curve, though single readings can be large; an effect the other way counts as inactive or inconclusive.

How did CCCNC(=O)c1ccc2c(=O)c(O)c(-c3ccsc3)[nH]c2c1 do in these assays?
GCN5L2 inh-1: 32µM*; VDR inhibitor: -21%; GLS inhibitor: 17%; Mito fusion act: 6%; PLK1 PBD block: -6%; PKM2 activator: 1%; GCN5L2 inh-2: 16*

Results for Nc1c(C(=O)N2CCCCC2)sc(=S)n1-c1ccccc1 ?
GCN5L2 inh-1: inconclusive; VDR inhibitor: inconclusive; GLS inhibitor: -8%; Mito fusion act: 8%; PLK1 PBD block: 3µM*; PKM2 activator: 5%; GCN5L2 inh-2: inconclusive; VDR inh confirm: 7.1*; VDR FP fluor: 7.1µM*; VDR bla reporter: -8%; VDR cytotox: 1%

How did COCCN(C(=O)COC(=O)c1cc2c(s1)CCC2)c1c(N)n(Cc2ccccc2)c(=O)[nH]c1=O do in these assays?
GCN5L2 inh-1: inconclusive; VDR inhibitor: -12%; GLS inhibitor: 10µM*; Mito fusion act: -2%; PLK1 PBD block: 9.5µM*; GCN5L2 inh-2: 11*

Results for N/C(=N\OC(=O)c1ccc(F)cc1)c1nonc1N ?
GCN5L2 inh-1: 1%; VDR inhibitor: 6%; GLS inhibitor: 0%; Mito fusion act: 3%; PLK1 PBD block: -18%; PKM2 activator: -56%

What do the screens show for `COc1ccc(NC(=O)C2CCN(S(=O)(=O)c3ccc(N4CCCC4=O)cc3)CC2)cc1OC`?
GCN5L2 inh-1: -23%; VDR inhibitor: -8%; GLS inhibitor: -2%; Mito fusion act: 1%; PLK1 PBD block: -12%

Results for Cc1nnsc1C(=O)Nc1ccc(S(=O)(=O)N2CCCC(C)C2)cc1 (stereo not given) ?
GCN5L2 inh-1: -5%; VDR inhibitor: -5%; GLS inhibitor: -16%; Mito fusion act: 8%; PLK1 PBD block: -10%; PKM2 activator: -1%[0.46 µM]

Results for O=C(Nc1cccc(S(=O)(=O)NC2=NCCC2)c1)c1cc(-c2ccco2)nc2ccccc12 ?
GCN5L2 inh-1: 13µM*; VDR inhibitor: -20%; GLS inhibitor: -5%; Mito fusion act: 0%; PLK1 PBD block: inconclusive; PKM2 activator: inconclusive; GCN5L2 inh-2: inconclusive

How did CN1CCN(c2ncc3nc(-c4ccccc4)c(=O)n(C4CC4)c3n2)CC1 do in these assays?
GCN5L2 inh-1: -7%; VDR inhibitor: -5%
